Out of some 1,300 compounds screened, about 150 (12%) were called active. About 30% were inconclusive and are not listed. The list comes from a sample in which actives are over-represented; it also holds similar structures and randomly drawn compounds. Unmarked numbers belong to inactive results. Calls come from the whole dose curve; as a rule, active = well fitted cell-killing curve with a large enough effect; inconclusive = small, poorly fitted or top-dose-only effect, or effect the other way; inactive = flat fitted curve, though single readings scatter.
assay: qHTS of small molecules that selectively kill Giardia lamblia: Hit Validation in HepG2 cytotox; conditions: cell viability; Potency: HepG2 cytotoxicity; series mostly up to 38.3 µM; activity change, negative = cytotoxicity: at the top concentration;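 note: compound exposure lasted overnight at 37 deg C; nearly all actives have a fitted effect of over 55% in size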;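 for activity change, negative = cytotoxicity: viability measured as cellular ATP by ATPLite luminescence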
Source text: Giardia lamblia is a human pathogen afflicting impoverished nations, and the most common cause of outbreaks of diarrhea in the United States. Giardia has been classified by the CDC as a category B bioterrorism organism. The favored anti giardiasis drugs in the US are metronidazole or tinidazole, compounds that have undesirable side effects. Moreover, increasing resistance to drug regimes and recurrence are a concern. It is thus clear that alternative drug treatments are needed.
In a collaboration between the University of Maryland, College Park and the NIH Chemical Genomics Center, a bioluminescence Giardia viability assay based on the trophozoites' ATP content was developed. This assay is suitable for high throughput screening, and miniaturized the assay for compound screening in 1536-well plates. The goal of the project is to screen the Molecular Libraries Small Molecule Repository (MLSMR) for compounds that selectively kill Giardia trophozoites. This counterscreen looks at the toxicity of the compounds against the human HepG2 cell line.
NIH Chemical Genomics Center [NCGC]
NIH Molecular Libraries Probe Centers Network [MLPCN]
Assay Submitter (PI): Osnat Herzberg, University of Maryland, College Park, MD.
4 uL of HepG2 cells ae dispensed into white 1536-well plates. They are incubated overnight at 37 deg C and then 23 nL of compounds are transferred to the wells with a pintool. Plates are incubated overnight at 37 deg C. 2 uL of ATPLite is added and the plates are incubated for 15 min at room temperature before they are read on the ViewLux for luminiescence.
% is set by controls: 0 for no effect and ±100 for the full control effect; potency is the fitted concentration of half-maximal effect.

SMILES | activity change, negative = cytotoxicity | Potency
O=C(c1ccco1)N1CCN(c2c([N+](=O)[O-])nn(-c3cccc(Cl)c3)[n+]2[O-])CC1 | 20.3% | 
O=C(CN1C(=O)c2ccccc2S1(=O)=O)c1ccc2c(c1)OCCO2 |  | 2.07 µM (active)
CCc1ccc([C@@H]2CC=C(C(=O)O)[C@H](c3cccc(Cl)c3)N2S(=O)(=O)c2ccc(C)cc2)cc1 | 18.9% | 
O=[N+]([O-])c1[nH]cnc1/C=C/c1ccccc1 | -0.0224% | 
Cc1cnc([N+](=O)[O-])n1CCOC(=O)NC(=O)c1ccc(C(F)(F)F)cc1 | 16.2% | 
COC(=O)Nc1nc2ccc(Sc3ccccc3)cc2[nH]1 | 0.0974% | 
O=C(c1ccc([N+](=O)[O-])o1)N1CCN(c2nc3ccc(F)cc3s2)CC1 | -10.1% | 
COc1ccc(C(=O)N(Cc2ccccc2)c2cccc(C)c2)cc1 | -1.63% | 
COc1ccc2nc(COC(=O)c3cccc([N+](=O)[O-])c3)c(C(C)=O)[n+]([O-])c2c1 | 27.3% | 
OCCSc1nc(-c2ccccc2)nc2ccc(F)cc12 | 12.9% | 
O=C(Nc1ncc([N+](=O)[O-])s1)c1ccco1 | -8.55% | 
CC(C)OC(=O)Nc1ccc2c(c1)N(C(=O)N1CCN(C)CC1)c1ccccc1CC2 |  | 0.521 µM (active)
Cc1cccc(NC(=O)CN2C(=O)S/C(=C\c3ccc(O)c([N+](=O)[O-])c3)C2=O)c1 | 1.03% | 
O=C(Nc1ccc2c(c1)OCCO2)c1cc(-c2ccccn2)nc2ccc(Br)cc12 | -5.28% | 
O=C(COc1cccnc1[N+](=O)[O-])Nc1ccc(F)cc1 | 4.27% | 
Cc1ccc(CN=c2c([N+](=O)[O-])nn(-c3ccc4c(c3)OCCO4)n2O)cc1 | 14% | 
Cc1ccc(CC(=O)Nc2ncc([N+](=O)[O-])s2)cc1 | 3.03% | 
Cc1ccc(OCC(=O)c2cc(C)n(-c3ccccc3)c2C)c([N+](=O)[O-])n1 | 0.398% | 
Cc1ccc(OCc2ccc([N+](=O)[O-])cc2)c([N+](=O)[O-])n1 | 11.6% | 
CCOC(=O)C1=C(C)N=c2s/c(=C\c3ccc(O)c([N+](=O)[O-])c3)c(=O)n2C1c1ccccc1OC (centres undefined) | -5.81% | 
Cc1ccc2c(c1)c1nc3ccccc3nc1n2C | -4.9% | 
CC1C/C(=C/c2ccncc2)C(=O)/C(=C/c2ccncc2)C1 (centres undefined) |  | 2.07 µM (active)
Cc1ccc(C2=NCCn3c2c2ccc(C(F)(F)F)cc2[n+]3[O-])cc1 | 0.0948% | 
CCOC(=O)c1c(C)[nH]c(C)c1S(=O)(=O)N1CCN(c2ccc([N+](=O)[O-])cc2)CC1 | 10.8% | 
COc1ccc2oc(=Nc3ccccc3)c(-c3nc4ccccc4[nH]3)cc2c1 |  | 7.36 µM (active)
Cc1cc(N2CCN(C)CC2)nc2ccc(NC(=S)N3CCN(c4ccc(F)cc4)CC3)cc12 |  | 20.7 µM (active)
CCOC(=O)C1CCN(c2ccc([N+](=O)[O-])c(C(C)=O)c2)CC1 | 16.6% | 
CC(C)(C)c1ccc2c(c1)OC(C(=O)N/N=C/c1ccc([N+](=O)[O-])o1)CO2 (centres undefined) | -12.1% | 
Cc1ccc([C@H]2C(C(=O)O)=CC[C@@H](c3cccc(Cl)c3)N2S(=O)(=O)c2ccc(C)cc2)cc1 | 20.3% | 
